Assay outcomes deposited in PubChem BioAssay by several laboratories.
CHT allo act – allosterically activates the human high affinity choline transporter; CHT-expressing cells, membrane potential dye, choline EC20; hits give high values; LV-AA mutant CHT in HEK293 cells; B-score at 10 µM; 310,000 compounds, 0.49% hits;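 active = initial fluorescence not abnormally high and integrated response B-score, plate-corrected, over 3 SD above library mean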
AI-2 QS mod – Vibrio harveyi AI-2 quorum sensing modulation; Vibrio harveyi JMH597 AI-2 luminescence/OD600 ratio, 9 h; hits give low values; strain lacks LuxN and CqsS sensors; 0 = neutral-control median; activity change, % at 7.5 µM; 300,000 compounds, 0.4% hits; AID 2094; in the data active = activity change below about -75%, passing the limit was not always enough; inconclusive = no clear call, values can overlap the other calls;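 also: luminescence divided by OD600 gain over 9 h not by final OD600 alone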
Platelet DG rel – platelet dense granule release activity; human platelet-rich plasma, SFLLRN dense granule ATP release, luminescence; AID 1663; inhibition, %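 (compounds screened at 7.5 µM in platelet-rich plasma)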; 300,000 compounds, 0.22% hits;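 active = mean replicate score, as percent of positive control, at or above 50; inconclusive = mean below 50 but at least one replicate at or above 50; inactive = mean and every replicate below 50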
HIF activator – HIF pathway transcriptional activation; activation, % at 7.5 µM (by protocol); U2OS HRE-luciferase reporter, luminescence; normalized: DMSO 0%, desferrioxamine 100%; 300,000 compounds, 0.32% hits;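 active = mean activation of at least 10% of the iron chelator positive control signal, with at least half of replicates also reaching 10%; inconclusive = mean and replicate majority disagree about reaching 10%; inactive = mean and most replicates under 10%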
VLA-4 inh – inhibition in a human VLA-4 binding assay; P13612; VLA-4 expressing cells, ligand binding flow cytometry; inhibition, % (about 7 µM as worked out from the volumes in the protocol); 330,000 compounds, 0.2% hits; in the data active = inhibition above about 50%
Target sequence (P13612 whole entry, looked up): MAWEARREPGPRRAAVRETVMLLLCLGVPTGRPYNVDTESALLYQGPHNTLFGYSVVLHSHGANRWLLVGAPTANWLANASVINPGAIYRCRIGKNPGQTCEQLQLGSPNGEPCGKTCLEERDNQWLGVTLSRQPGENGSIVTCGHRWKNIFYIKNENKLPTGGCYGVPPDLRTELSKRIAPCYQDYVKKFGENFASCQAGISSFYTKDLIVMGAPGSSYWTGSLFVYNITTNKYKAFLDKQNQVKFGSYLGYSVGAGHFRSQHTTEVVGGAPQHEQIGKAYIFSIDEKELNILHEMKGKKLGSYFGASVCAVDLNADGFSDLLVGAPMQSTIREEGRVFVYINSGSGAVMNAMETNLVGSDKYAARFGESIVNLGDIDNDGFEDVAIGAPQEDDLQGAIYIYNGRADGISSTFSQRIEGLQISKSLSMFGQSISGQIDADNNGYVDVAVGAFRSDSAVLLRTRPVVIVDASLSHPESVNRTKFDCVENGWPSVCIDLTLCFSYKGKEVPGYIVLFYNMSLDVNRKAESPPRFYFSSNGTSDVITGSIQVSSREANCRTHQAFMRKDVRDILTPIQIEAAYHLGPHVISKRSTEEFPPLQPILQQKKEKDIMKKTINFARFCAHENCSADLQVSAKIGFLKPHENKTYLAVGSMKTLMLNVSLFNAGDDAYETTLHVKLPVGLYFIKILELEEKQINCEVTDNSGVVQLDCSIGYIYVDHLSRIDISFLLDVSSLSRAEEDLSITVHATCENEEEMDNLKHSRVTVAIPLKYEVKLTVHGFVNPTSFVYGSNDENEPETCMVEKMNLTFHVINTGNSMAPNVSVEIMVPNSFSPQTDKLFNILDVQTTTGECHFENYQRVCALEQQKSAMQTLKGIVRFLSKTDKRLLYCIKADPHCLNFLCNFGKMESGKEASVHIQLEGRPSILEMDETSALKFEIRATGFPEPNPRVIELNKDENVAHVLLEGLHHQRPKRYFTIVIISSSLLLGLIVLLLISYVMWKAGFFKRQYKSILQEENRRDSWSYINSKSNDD
CHT inh – human CHT choline transport inhibition; Q9GZV3; CHT-expressing cells, membrane potential dye, choline response; hits give low values; B-score at 10 µM; 310,000 compounds, 0.86% hits;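 active = B-score over 3 SD under the library average, and starting fluorescence ratio not unusually high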;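 also: choline stimulus applied at its EC90 after an EC20 pre-addition; B-score computed on integrated fluorescence ratio after choline addition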
CHT inh conf – human CHT inhibition, confirmatory screen; shares compounds with CHT inh; CHT-expressing cells, choline membrane potential dye; LV-to-AA substituted CHT, HEK293 cells; CHT activity remaining % of control (hits give low values), % at 10 µM; 2,400 compounds, 70% hits; AID 493221;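 active = choline transporter activity left, mean of duplicates at 10 µM, below buffer-only control mean minus 3 SD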;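 also: depolarization triggered by choline at its EC90 following an EC20 pre-addition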
HEK293 CHT ctr – CHT inhibitor counter-screen hit in parental HEK293 cells; membrane potential ratio readout (active if shifted either direction beyond buffer ±3SD; no single direction) at 10 µM; AID 493222; 2,400 compounds, 4% hits; membrane potential dye, choline response; active = decrease or increase beyond buffer ±3SD; shares compounds with CHT inh;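 also: parental cells lack the transporter so any hit is non-specific; ratio is peak minus trough fluorescence over baseline after EC90 choline challenge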
Each line names hits and unclear results; the compound was inactive in the other large screens (follow-up assays come after a bar, where shown). Hits are enriched below; roughly 2.2% of the tested compounds scored in any of these assays.

O=C(CCCc1ccccc1)Nc1ccnn1C1CCN(Cc2ccccc2)CC1	none
CCN(CCO)C(=O)c1ccc2nc(Cc3cccc(Cl)c3)oc2c1	none
COc1ccc(C/C(O)=C(\C#N)c2nc3ccccc3s2)cc1	CHT inh -5 | CHT inh conf 55% | HEK293 CHT ctr inactive
Cc1ccc(NC(=O)C2CCN(c3ncnc4c3nc3n4CCCCC3)CC2)nc1	none
N#C/C(=N\Nc1cccc([N+](=O)[O-])c1)C(=O)c1ccc(Br)cc1	CHT inh -10 | CHT inh conf 63.4% | HEK293 CHT ctr inactive
COc1ccc(NC(=O)CSc2nccn2Cc2ccccc2)cc1	CHT inh -5.3 | CHT inh conf 56% | HEK293 CHT ctr inactive
C=CCN(CC=C)S(=O)(=O)c1ccc2nc(NC(=O)C3CCCO3)sc2c1 (stereo not drawn)	CHT inh -5 | CHT inh conf 58% | HEK293 CHT ctr inactive
Cc1noc(/C=C/c2cccs2)c1S(=O)(=O)N1CCC(C(=O)NCCCN2CCCC(C)C2)CC1 (stereo not drawn)	none | CHT inh conf inactive | HEK293 CHT ctr inactive
O=C1NC2(CCCCCC2)C(=O)N1Cc1ccccc1Br	none
Cc1ccc(NC(=O)COC(=O)[C@@H]2CC(O)CN2S(=O)(=O)c2ccc3c(c2)OCCO3)cc1 (stereo partly drawn)	none (no result: CHT allo act, AI-2 QS mod, Platelet DG rel, HIF activator, CHT inh)
COCCN(C(=O)CCC(=O)Nc1cc(C)on1)C(C(=O)NC(C)(C)C)c1cccc(OC)c1OC (stereo not drawn)	CHT inh -5.79 | CHT inh conf inactive | HEK293 CHT ctr inactive
COc1ccc(S(=O)(=O)Nc2ccc(Cc3ccncc3)cc2)cc1C	none
CN1CCN(c2ccc([N+](=O)[O-])cc2C(=O)c2ccc(Cl)cc2)CC1	CHT inh -5 | CHT inh conf 68% | HEK293 CHT ctr inactive
O=C(NC1CCCCC1)N1CCN(c2ccc(Cl)cc2)CC1	CHT inh -5.8 | CHT inh conf inactive | HEK293 CHT ctr inactive
Clc1cccc(Cl)c1CNC1CCCC1	CHT inh -5.5 | CHT inh conf 11.0% | HEK293 CHT ctr -10.5
CCCN(CCC)CCCNC(=O)c1cn(CC)c2ccc(S(=O)(=O)N3CCOCC3)cc2c1=O	none
COc1cc(CC(=O)OCC(=O)NCCc2ccc(S(N)(=O)=O)cc2)cc(OC)c1OC	none (no result: CHT allo act, AI-2 QS mod, Platelet DG rel, HIF activator, CHT inh)
Cc1ccc(C(=O)NCC(=O)OCC(=O)N(CC(C)C)c2c(N)n(Cc3ccccc3)c(=O)[nH]c2=O)cc1	none
N=C1CCCN1CC(=O)c1ccc(Cl)cc1	CHT inh -10 | CHT inh conf 9.8% | HEK293 CHT ctr inactive
Fc1ccccc1-c1csc(=Nc2cccnc2)n1CCCn1ccnc1	CHT inh -6.8 | CHT inh conf 48% | HEK293 CHT ctr inactive
CCCCn1nc(-c2ccccc2)c2nc3ccccc3nc21	none
CCOC(=O)c1c(NC(=O)CN2CCN(C)CC2)sc(C(=O)Nc2ccccc2)c1C	none
CCCCn1nc2cc(C(=O)NC3CCc4ccccc43)ccc2c1OCC (stereo not drawn)	CHT inh -5.5 (no result: VLA-4 inh) | CHT inh conf 34% | HEK293 CHT ctr inactive
Cc1ccc(S(=O)(=O)NC(=O)c2ccc(-c3ccc(C)c4ccccc34)o2)cc1	CHT inh -5.01 | CHT inh conf inactive | HEK293 CHT ctr inactive
CC(=O)Oc1ccc(N2C(=O)C3C(C2=O)C2(C)C=CC3(C)O2)cc1 (stereo not drawn)	none (no result: AI-2 QS mod, Platelet DG rel, HIF activator)
O=C(Nc1ccccc1O)c1ccccc1O	CHT inh -8.9 | CHT inh conf 40% | HEK293 CHT ctr inactive
O=C(O)c1nn(CCSc2ccccc2F)c(=O)c2ccccc12	none
CN(c1cccc(NC(=O)Nc2cccc(Cl)c2)c1)S(C)(=O)=O	CHT inh -6.7 | CHT inh conf 51% | HEK293 CHT ctr inactive
CCCN(CCC)CCCNC(=S)Nc1ccc2nc(N3CCN(CC)CC3)cc(C)c2c1	CHT inh -6.68 | CHT inh conf 49.2% | HEK293 CHT ctr 2.17
Clc1ccccc1CNc1nc2ccccc2n2cnnc12	none
Oc1c(Br)cc(Cl)cc1C=Nc1ccccc1Br	CHT inh -7.1 | CHT inh conf 68% | HEK293 CHT ctr inactive
COc1ccc(Cc2noc(CN(C)CC(O)c3ccccc3)n2)cc1OC (stereo not drawn)	CHT inh -5.7 | CHT inh conf inactive | HEK293 CHT ctr inactive
CC(=O)c1ccc(NC(=O)CSc2nnc(NC(=O)C3CC3)s2)cc1	none
NC(=O)c1ccc(NCCc2ccccc2)c([N+](=O)[O-])c1	CHT inh -4.98 | CHT inh conf inactive | HEK293 CHT ctr inactive
O=CC1=C(c2ccccc2)Oc2ccccc2O1	none | CHT inh conf inactive | HEK293 CHT ctr inactive
CNC(=O)C1(C(F)(F)F)C/C(=C\CCO)CCCO1 (stereo not drawn)	none
Cc1ccc(CN2CC(C(=O)N3CCN(S(=O)(=O)c4c(F)cccc4F)CC3)CC2=O)cc1 (stereo not drawn)	none
CC1=NN(c2cccc(Cl)c2)C(=O)C1	none | CHT inh conf inactive | HEK293 CHT ctr inactive
C#CCOC(=O)Nc1cccn(Cc2c(Cl)cccc2Cl)c1=O	CHT inh -5.05 | CHT inh conf inactive | HEK293 CHT ctr inactive
Cc1cc([N+](=O)[O-])c(NCCCCCCO)c([N+](=O)[O-])c1	CHT inh -5.44 | CHT inh conf 38.4% | HEK293 CHT ctr inactive
O=C(Nc1nnc(-c2ccc(F)cc2)o1)c1cc(Cl)sc1Cl	Platelet DG rel inconclusive, CHT inh -6.8 | CHT inh conf 63% | HEK293 CHT ctr inactive
Cc1ccc(N=Cc2cc(Cc3ccccc3Cl)cc([N+](=O)[O-])c2O)c(O)c1	CHT inh -7.81 | CHT inh conf 64.1% | HEK293 CHT ctr inactive
Cc1ccc(SCC2(O)CCN(C(=O)c3ccc(Cl)cc3)CC2)cc1	CHT inh -5.77 | CHT inh conf 65.4% | HEK293 CHT ctr inactive
CCSc1nnc2n1C(C)(C)Cc1ccccc1-2	CHT inh -5 | CHT inh conf 41% | HEK293 CHT ctr inactive
O=C(Nc1ccc(F)cc1)N1CCN(CCc2ccccc2)CC1	CHT inh -5.4 | CHT inh conf 69% | HEK293 CHT ctr inactive
COc1ccc(C(=O)C[n+]2cccc(C)c2)cc1	CHT inh -8.5 | CHT inh conf 6.4% | HEK293 CHT ctr inactive
CN(C)CCSc1nc2cc(S(=O)(=O)N3CCCCC3)ccc2o1	none (no result: CHT allo act, AI-2 QS mod, Platelet DG rel, HIF activator, CHT inh)
CCCCn1c(N2CCCC2)nc2c1c(=O)[nH]c(=O)n2C	none
CCOCC(=O)N1CCN(c2ccccc2OC)CC1	none
O=C(CCC1CCCC1)NNC(=O)c1ccc(F)cc1	none (no result: CHT allo act, AI-2 QS mod, Platelet DG rel, HIF activator, CHT inh)
